Values joined by “and” are separate entries in the source; they are usually repeats but may differ in a detail not shown here. Equal values may be shown once. Results filed as inconclusive are left out. A call without a number means that no potency is given here. Active and inactive are the calls of the source. Unless noted, the call rests on the fitted dose curve.
What was measured:
[1] = qHTS assay for small molecule agonists of retinoid X receptor alpha signaling (AID 588544); conditions: HEK293T RXRa-UAS-bla, beta-lactamase reporter, 18 h; 530 nm emission; further: potency means the concentration at half of the fitted maximal effect
[2] = target: Retinoic acid receptor RXR-alpha (Homo sapiens) (UniProt P19793); assay: as above; conditions: HEK293T RXRa-UAS-bla, beta-lactamase reporter, 18 h; series mostly up to 76.7 µM
Chain of Retinoic acid receptor RXR-alpha (Homo sapiens) (P19793 whole entry, looked up): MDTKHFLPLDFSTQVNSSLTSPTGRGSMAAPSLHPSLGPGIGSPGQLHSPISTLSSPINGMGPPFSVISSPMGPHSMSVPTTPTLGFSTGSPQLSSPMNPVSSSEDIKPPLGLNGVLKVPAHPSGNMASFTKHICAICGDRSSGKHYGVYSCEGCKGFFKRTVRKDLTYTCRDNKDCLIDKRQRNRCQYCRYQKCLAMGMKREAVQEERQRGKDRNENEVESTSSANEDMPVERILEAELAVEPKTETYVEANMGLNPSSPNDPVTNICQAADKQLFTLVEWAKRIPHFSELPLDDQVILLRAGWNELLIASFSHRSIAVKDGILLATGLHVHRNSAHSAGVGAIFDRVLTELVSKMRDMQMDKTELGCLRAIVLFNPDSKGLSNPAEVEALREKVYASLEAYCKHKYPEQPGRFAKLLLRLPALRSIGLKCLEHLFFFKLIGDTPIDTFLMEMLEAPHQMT

[3] = target: Thyroid hormone receptor beta (Homo sapiens) (UniProt P10828); assay: qHTS assay for small molecule agonists of thyroid hormone receptor beta signaling (AID 588545); conditions: TR-UAS-bla GripTite HEK 293, beta-lactamase ratio, agonist mode, 18 h, percent of T3 response, DMSO as zero; series mostly up to 76.7 µM
Chain of Thyroid hormone receptor beta (Homo sapiens) (P10828 whole entry, looked up): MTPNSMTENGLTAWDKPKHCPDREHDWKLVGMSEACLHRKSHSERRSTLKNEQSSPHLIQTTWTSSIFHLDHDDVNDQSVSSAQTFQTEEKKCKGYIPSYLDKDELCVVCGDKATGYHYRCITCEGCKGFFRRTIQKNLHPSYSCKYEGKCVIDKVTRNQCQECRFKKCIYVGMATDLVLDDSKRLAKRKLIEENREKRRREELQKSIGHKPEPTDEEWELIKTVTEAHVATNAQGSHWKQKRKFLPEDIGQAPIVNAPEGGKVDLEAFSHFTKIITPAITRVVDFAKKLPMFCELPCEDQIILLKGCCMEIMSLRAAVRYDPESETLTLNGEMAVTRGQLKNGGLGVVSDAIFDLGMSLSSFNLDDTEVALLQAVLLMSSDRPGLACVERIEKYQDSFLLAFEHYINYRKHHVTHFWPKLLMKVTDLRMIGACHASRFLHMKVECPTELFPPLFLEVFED
Outline: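 Beta-lactamase reporter activity under TR response element control is measured in HEK 293 cells after 18 hrs compound exposure. Signal is ratiometric CCF4 fluorescence, 460/530 nm.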

[4] = qHTS assay for small molecule antagonists of retinoid X receptor alpha signaling (AID 588546; active means well fitted inhibition curve with a large enough effect in the signal ratio, with a control signal flat, not every such curve was filed as active; the % refers to the signal ratio;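 further: cells stimulated with 9-cis-retinoic acid as agonist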); conditions: HEK293T RXRa-UAS-bla, beta-lactamase ratio, antagonist mode; measured here: W530 green channel, cytotoxicity proxy
Outline: (§1)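 Beta-lactamase reporter inhibition, read as CCF4 fluorescence ratio (ex 405, em 460/530 nm) after 2 h at RT. HEK293T UAS-bla cells, 2500/well, were stimulated with 9-cis-RA at 500 or 100 nM final alongside test compound for 18 h at 37 C.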

[5] = target: Retinoic acid receptor RXR-alpha (Homo sapiens) (UniProt P19793); assay: as above; conditions: HEK293T RXRa-UAS-bla, beta-lactamase ratio, antagonist mode
Outline: as §1

[6] = target: Voltage-gated inwardly rectifying potassium channel KCNH2 (Homo sapiens) (UniProt Q12809); assay: qHTS Assay for Small Molecule Inhibitors of the Human hERG Channel Activity (AID 588834; active means well fitted curve in the direction sought with a large enough effect; an effect the other way counts as inactive or inconclusive;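 further: lower thallium flux fluorescence means stronger hERG block; nearly all actives have a fitted effect of over 50% in size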; further: potency means the concentration at half of the fitted maximal effect); conditions: U2OS BacMam hERG, FluxOR thallium flux fluorescence; series mostly up to 46.1 µM
Chain of Voltage-gated inwardly rectifying potassium channel KCNH2 (Homo sapiens) (Q12809 whole entry, looked up): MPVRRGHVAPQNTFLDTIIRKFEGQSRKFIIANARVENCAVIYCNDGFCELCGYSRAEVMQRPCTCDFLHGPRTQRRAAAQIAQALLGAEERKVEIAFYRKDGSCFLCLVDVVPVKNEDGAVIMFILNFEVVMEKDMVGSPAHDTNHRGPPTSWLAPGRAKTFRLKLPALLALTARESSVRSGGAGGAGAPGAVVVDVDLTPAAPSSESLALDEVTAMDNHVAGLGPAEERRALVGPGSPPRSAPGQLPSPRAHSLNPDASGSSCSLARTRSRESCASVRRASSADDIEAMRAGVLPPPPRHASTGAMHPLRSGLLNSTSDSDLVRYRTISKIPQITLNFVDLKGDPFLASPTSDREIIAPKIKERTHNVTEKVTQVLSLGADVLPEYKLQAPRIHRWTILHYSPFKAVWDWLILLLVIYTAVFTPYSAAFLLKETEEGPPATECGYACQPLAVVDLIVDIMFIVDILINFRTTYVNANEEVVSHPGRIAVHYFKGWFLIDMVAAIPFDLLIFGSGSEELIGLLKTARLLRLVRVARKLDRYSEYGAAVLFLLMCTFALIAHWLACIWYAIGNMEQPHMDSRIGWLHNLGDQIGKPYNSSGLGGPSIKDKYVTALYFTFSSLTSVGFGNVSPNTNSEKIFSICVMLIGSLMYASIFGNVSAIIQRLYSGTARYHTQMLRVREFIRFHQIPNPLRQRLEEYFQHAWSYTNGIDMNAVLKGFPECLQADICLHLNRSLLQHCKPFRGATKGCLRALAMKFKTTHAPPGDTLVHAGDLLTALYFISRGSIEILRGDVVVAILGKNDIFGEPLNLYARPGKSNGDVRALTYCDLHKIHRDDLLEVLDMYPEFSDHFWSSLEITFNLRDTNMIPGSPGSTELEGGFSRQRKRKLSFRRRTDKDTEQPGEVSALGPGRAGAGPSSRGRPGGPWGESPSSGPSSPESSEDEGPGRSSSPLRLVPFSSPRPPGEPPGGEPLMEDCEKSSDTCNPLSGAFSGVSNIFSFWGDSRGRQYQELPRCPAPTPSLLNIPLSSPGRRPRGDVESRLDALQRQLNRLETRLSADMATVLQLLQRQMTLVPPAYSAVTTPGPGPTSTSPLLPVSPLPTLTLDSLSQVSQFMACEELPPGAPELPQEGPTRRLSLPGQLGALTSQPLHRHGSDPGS
Outline: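 Kinetic FDSS fluorescence; U2OS + hERG BacMam (~100 virus particles/cell); FluxOR Tl+ flux; ~10 min cpd; AC50 (Hill).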

[7] = target: Luciferin 4-monooxygenase (Photinus pyralis) (UniProt P08659); assay: Biochemical firefly luciferase enzyme assay for NPC (AID 624030; active means well fitted curve in the direction sought with a large enough effect; an effect the other way counts as inactive or inconclusive;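 further: purified P. pyralis luciferase at 10 nM with luciferin and ATP substrate; nearly all actives have a fitted effect of over 70% in size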); conditions: purified P. pyralis luciferase, luminescence, 5 min; series mostly up to 58.6 µM
Chain of Luciferin 4-monooxygenase (Photinus pyralis) (P08659 whole entry, looked up): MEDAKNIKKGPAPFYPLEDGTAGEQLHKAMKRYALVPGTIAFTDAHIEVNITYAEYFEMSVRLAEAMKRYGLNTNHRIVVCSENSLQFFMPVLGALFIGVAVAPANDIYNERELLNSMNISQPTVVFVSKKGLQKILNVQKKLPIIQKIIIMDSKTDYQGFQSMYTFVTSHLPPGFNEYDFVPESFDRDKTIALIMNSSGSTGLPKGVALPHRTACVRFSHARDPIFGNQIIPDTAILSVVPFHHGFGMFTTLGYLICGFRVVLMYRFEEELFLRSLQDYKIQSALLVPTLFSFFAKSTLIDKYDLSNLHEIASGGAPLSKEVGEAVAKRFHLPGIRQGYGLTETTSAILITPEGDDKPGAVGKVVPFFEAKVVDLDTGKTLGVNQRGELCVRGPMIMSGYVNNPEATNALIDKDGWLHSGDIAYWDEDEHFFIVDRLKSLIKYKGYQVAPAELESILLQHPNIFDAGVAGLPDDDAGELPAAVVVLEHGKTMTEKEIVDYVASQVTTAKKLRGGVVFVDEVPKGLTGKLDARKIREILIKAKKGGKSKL
Outline: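 Counter-screen for direct inhibition of the luciferase enzyme by approved-drug library compounds, run at 10 nM enzyme in 50 mM Tris acetate (final). Luminescence was read within 5 min of enzyme-buffer addition and normalized to PTC124 versus DMSO (0%).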

[8] = target: Vitamin D3 receptor (Homo sapiens) (UniProt P11473); assay: qHTS assay for small molecule antagonists of vitamin D receptor signaling (AID 588541); conditions: HEK293T VDR-UAS-bla, beta-lactamase ratio, antagonist mode; series mostly up to 76.7 µM; further: potency means the concentration at half of the fitted maximal effect
Chain of Vitamin D3 receptor (Homo sapiens) (P11473 whole entry, looked up): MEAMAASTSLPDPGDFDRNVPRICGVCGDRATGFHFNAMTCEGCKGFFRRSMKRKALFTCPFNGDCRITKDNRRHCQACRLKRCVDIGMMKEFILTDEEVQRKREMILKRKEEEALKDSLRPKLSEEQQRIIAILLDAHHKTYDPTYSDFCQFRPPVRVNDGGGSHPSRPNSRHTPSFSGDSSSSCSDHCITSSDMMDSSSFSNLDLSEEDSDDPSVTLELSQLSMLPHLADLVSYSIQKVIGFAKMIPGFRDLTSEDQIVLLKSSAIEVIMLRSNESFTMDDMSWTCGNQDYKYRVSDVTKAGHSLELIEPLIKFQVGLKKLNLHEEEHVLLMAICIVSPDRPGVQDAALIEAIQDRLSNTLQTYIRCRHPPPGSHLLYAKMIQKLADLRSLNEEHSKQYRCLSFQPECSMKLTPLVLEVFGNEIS
Outline: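 VDR-UAS-bla HEK293T cells (2000/well, 2% charcoal-stripped FBS) were treated with titrated compounds plus 1-alpha,25-dihydroxyvitamin D3 (50 nM or 3 nM final) for 16 h at 37 C. CCF4 beta-lactamase fluorescence was read; Hill fits gave IC50.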

[9] = target: Vitamin D3 receptor (Homo sapiens) (UniProt P11473); assay: qHTS assay for small molecule agonists of vitamin D receptor signaling (AID 588543); conditions: HEK293T VDR-UAS-bla, beta-lactamase ratio, 16 h; series mostly up to 76.8 µM
Outline: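 Agonist-mode beta-lactamase reporter: HEK293T VDR-UAS-bla cells in charcoal-stripped 2% FBS, compound series 16 h 37 C, CCF4 2 h RT. EC50 from Hill fit, scaled against DMSO and 50 nM calcitriol control.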

[10] = S16 Schwann cell viability assay (CellTiter-Glo assay) (AID 624031; active means well fitted curve in the direction sought with a large enough effect; an effect the other way counts as inactive or inconclusive;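 further: cellular ATP luminescence as a viability measure; nearly all actives have a fitted effect of over 70% in size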); conditions: S16 rat Schwann cells viability, 24 h; series mostly up to 57.5 µM
Outline: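 Untransfected S16 rat Schwann cells; compound 24 h, 37 °C/5% CO2; CellTiter-Glo ATP luminescence. % activity vs no-cell wells and DMSO controls (0%); concentration-effect curves classed by r2, response magnitude, activity.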

With `O=C1c2ccccc2C(=O)C1C(=O)C(c1ccccc1)c1ccccc1` the max response [1] was -20.8%, the Potency [2] was “inactive” and the outcome [3] was “inactive”. The max response [4] was -10.9%, the max response [5] was 13.2% (inactive) and the Potency [6] was “inactive”. For the same compound, the Potency [7] was “inactive”.

In the case of `CCOC(=O)CC(SP(=S)(OC)OC)C(=O)OCC` (stereo not given), the Potency [8] is reported as “inactive”, the outcome [9] is reported as “inactive” and the max response [1] is reported as 5.59%. The Potency [2] was “inactive”, the outcome [3] was “inactive” and the max response [4] was 12.5% and 3.13% and -23.2%. The max response [5] was -24.3% (inactive) and -13.6% (inactive) and -13.7% (inactive), the Potency [6] was “inactive” and the Potency [7] was “inactive”. The outcome [10] was “inactive”.

For `CCCC(C)(COC(N)=O)COC(N)=O`, the Potency [8] was “inactive”, the outcome [9] was “inactive” and the outcome [3] was “inactive”. The max response [4] was -3.53%, the max response [5] was -3.87% (inactive) and the Potency [6] was “inactive”. The Potency [7] was “inactive” and the outcome [10] was “inactive”.

For `CC(=O)N1CCN(c2ccc(OC[C@H]3CO[C@](Cn4ccnc4)(c4ccc(Cl)cc4Cl)O3)cc2)CC1`, the Potency [8] was 44.7 µM (active).

In the case of `Oc1ccccc1`, the max response [1] is reported as -13.8% and -5.05% and the Potency [2] is reported as “inactive”.

With `COP(=S)(OC)SCN1C(=O)c2ccccc2C1=O` the outcome [3] was “inactive”, the Potency [6] was “inactive” and the Potency [7] was “inactive”. The outcome [10] was “inactive”.

With `Nc1ccccc1C(=O)O` the Potency [8] was “inactive”, the outcome [9] was “inactive” and the max response [1] was -3.98%. For the same compound, the Potency [2] was “inactive”, the outcome [3] was “inactive” and the max response [4] was -6.42%. The max response [5] was 6.99% (inactive), the Potency [6] was “inactive” and the Potency [7] was “inactive”. For the same compound, the outcome [10] was “inactive”.

With `CC(C)c1cccc(C(C)C)c1O` the Potency [8] was “inactive”, the outcome [9] was “inactive” and the max response [1] was -14.1%. The Potency [2] was “inactive”, the outcome [3] was “inactive” and the max response [4] was 2.4%. The max response [5] was 16.4% (inactive), the Potency [6] was “inactive” and the Potency [7] was “inactive”. The outcome [10] was “inactive”.

For `CCC1(c2ccc(N)cc2)CCC(=O)NC1=O` (stereo not given), the Potency [6] was “inactive”.

In the case of `O=P1(N(CCCl)CCCl)NCCCO1` (stereo not given), the Potency [8] is reported as “inactive”, the outcome [9] is reported as “inactive” and the max response [1] is reported as 8.36% and -10.5%. For the same compound, the Potency [2] was “inactive”, the outcome [3] was “inactive” and the max response [4] was -4.41% and 6%. The max response [5] was 8.47% (inactive) and -0.0175% (inactive), the Potency [6] was “inactive” and the Potency [7] was “inactive”. The outcome [10] was “inactive”.

In the case of `COP(=S)(OC)Oc1cc(Cl)c(Cl)cc1Cl`, the max response [1] is reported as -2.58%, the Potency [2] is reported as “inactive” and the outcome [3] is reported as “inactive”. The max response [4] was 1.09%, the max response [5] was -5.5% (inactive) and the Potency [7] was “inactive”.

For `O=C(Oc1ccccc1)c1ccccc1O`, the max response [1] was 23.5% and the Potency [2] was “inactive”.

With `CC(=O)NC1CCSC1=O` (stereo not given) the Potency [6] was “inactive”.

In the case of `C[C@@H](N)[C@@H](O)c1ccccc1`, the Potency [6] is reported as “inactive”.

With `Oc1ccc(Cl)cc1` the Potency [8] was “inactive”, the outcome [9] was “inactive” and the max response [1] was -11.6%. For the same compound, the Potency [2] was “inactive”, the outcome [3] was “inactive” and the max response [4] was -7.58%. The max response [5] was -3.06% (inactive), the Potency [6] was “inactive” and the Potency [7] was “inactive”. The outcome [10] was “inactive”.

In the case of `COC(=O)[C@@H](N)CCCN/C(N)=N/[N+](=O)[O-]`, the Potency [6] is reported as “inactive”.

In the case of `C[C@]1(O)CC[C@H]2[C@@H]3CCC4=CC(=O)CC[C@]4(C)[C@@]3(F)[C@@H](O)C[C@@]21C`, the max response [1] is reported as 3.94%, the Potency [2] is reported as “inactive” and the outcome [3] is reported as “inactive”. For the same compound, the max response [4] was 17.9%, the max response [5] was -6.75% (inactive) and the Potency [6] was “inactive”.

In the case of `CC1(C)C(C=C(Cl)Cl)C1C(=O)OC(C#N)c1cccc(Oc2ccccc2)c1` (stereo not given), the outcome [9] is reported as “inactive”, the max response [1] is reported as 0.437% and the Potency [2] is reported as “inactive”. For the same compound, the outcome [3] was “inactive”, the max response [4] was -14.1% and the max response [5] was -18% (inactive). The Potency [7] was “inactive”.

In the case of `NCCc1ccc(O)cc1`, the max response [1] is reported as -3.57%, the Potency [2] is reported as “inactive” and the outcome [3] is reported as “inactive”. For the same compound, the max response [4] was -9.48%, the max response [5] was -2.52% (inactive) and the Potency [6] was “inactive”. For the same compound, the Potency [7] was “inactive” and the outcome [10] was “inactive”.

For `CN1C[C@H](C(=O)N[C@]2(C)O[C@@]3(O)[C@@H]4CCCN4C(=O)[C@H](Cc4ccccc4)N3C2=O)C=C2c3cccc4[nH]cc(c34)C[C@H]21`, the outcome [9] was “inactive”, the outcome [3] was “inactive” and the Potency [6] was 12.6 µM (active). For the same compound, the Potency [7] was “inactive”.

With `O=C1c2ccccc2C(=O)c2ccccc21` the Potency [8] was “inactive”, the outcome [9] was “inactive” and the max response [1] was -19.1%. The Potency [2] was 35.5 µM (active), the outcome [3] was “inactive” and the max response [4] was -16.5%. For the same compound, the max response [5] was -15.9% (inactive), the Potency [6] was “inactive” and the Potency [7] was “inactive”. For the same compound, the outcome [10] was “inactive”.

In the case of `C[C@]12CCC(=O)C=C1CC[C@@H]1[C@@H]2CC[C@]2(C)C(=O)CC[C@@H]12`, the outcome [3] is reported as “inactive”, the max response [4] is reported as 24.5% and the max response [5] is reported as 1.25% (inactive). For the same compound, the Potency [6] was “inactive”, the Potency [7] was “inactive” and the outcome [10] was “inactive”.

With `Nc1ccccc1` the outcome [9] was “inactive”, the max response [1] was 9.36% and the Potency [2] was “inactive”. For the same compound, the outcome [3] was “inactive”, the max response [4] was -11.1% and the max response [5] was 4.87% (inactive). The Potency [6] was “inactive” and the Potency [7] was “inactive”.

With `O=C(O)CCCc1ccc(N(CCCl)CCCl)cc1` the Potency [8] was “inactive”, the outcome [9] was “inactive” and the max response [1] was 15.5% and 20.9%. The Potency [2] was “inactive”, the outcome [3] was “inactive” and the max response [4] was 6.94% and -4.83%. For the same compound, the max response [5] was 8.7% (inactive) and 8.13% (inactive), the Potency [6] was “inactive” and the Potency [7] was “inactive”. For the same compound, the outcome [10] was “inactive”.

With `COc1cc(OC)c(OC)cc1C=O` the Potency [8] was “inactive”, the outcome [9] was “inactive” and the max response [4] was -5.72%. The max response [5] was -9.79% (inactive), the Potency [6] was “inactive” and the Potency [7] was “inactive”.

With `CCC(C)(C)c1ccc(O)cc1` the Potency [8] was “inactive”, the outcome [9] was “inactive” and the max response [1] was -12.7% and -6.48%. For the same compound, the Potency [2] was “inactive”, the outcome [3] was “inactive” and the max response [4] was -6.99% and -5.65%. The max response [5] was 7.35% (inactive) and 8.15% (inactive), the Potency [6] was “inactive” and the Potency [7] was “inactive”. The outcome [10] was “inactive”.

For `Nc1nc(N)nc(NC2CC2)n1`, the max response [1] was -19.4%, the Potency [2] was “inactive” and the outcome [3] was “inactive”. For the same compound, the max response [4] was -17.8%, the max response [5] was 6.27% (inactive) and the Potency [6] was “inactive”. The Potency [7] was “inactive” and the outcome [10] was “inactive”.

For `C[C@]12CCC(=O)C=C1CC[C@@H]1[C@@H]2CC[C@@]2(C)[C@H]1CC[C@]2(C)O`, the outcome [9] was “inactive”, the max response [1] was -11.4% and the Potency [2] was “inactive”. For the same compound, the outcome [3] was “inactive”, the max response [4] was -11.8% and the max response [5] was 36.9% (inactive). The Potency [6] was “inactive” and the Potency [7] was “inactive”.

Reference: PubChem BioAssay (NCATS)
